From the supplement of paper PMC3334620
In all, about 33,000 sequences were measured (“E-score (-0.5 to 0.5)”: median about -0.01, highest 2% from about 0.26 on). Many of the other results were omitted from the sample, so the highest values are more common in it than they were.

target: Ste12 (UniProt P13574); assay: PBM E-score (8-mer binding enrichment) (E-score (-0.5 to 0.5)); higher = stronger / more preferred TF binding; details: protein concentration: 200 nM; construct: GST-DNA-binding domain
UniProt P13574, sequence (P13574 whole entry, the tested form may be a part): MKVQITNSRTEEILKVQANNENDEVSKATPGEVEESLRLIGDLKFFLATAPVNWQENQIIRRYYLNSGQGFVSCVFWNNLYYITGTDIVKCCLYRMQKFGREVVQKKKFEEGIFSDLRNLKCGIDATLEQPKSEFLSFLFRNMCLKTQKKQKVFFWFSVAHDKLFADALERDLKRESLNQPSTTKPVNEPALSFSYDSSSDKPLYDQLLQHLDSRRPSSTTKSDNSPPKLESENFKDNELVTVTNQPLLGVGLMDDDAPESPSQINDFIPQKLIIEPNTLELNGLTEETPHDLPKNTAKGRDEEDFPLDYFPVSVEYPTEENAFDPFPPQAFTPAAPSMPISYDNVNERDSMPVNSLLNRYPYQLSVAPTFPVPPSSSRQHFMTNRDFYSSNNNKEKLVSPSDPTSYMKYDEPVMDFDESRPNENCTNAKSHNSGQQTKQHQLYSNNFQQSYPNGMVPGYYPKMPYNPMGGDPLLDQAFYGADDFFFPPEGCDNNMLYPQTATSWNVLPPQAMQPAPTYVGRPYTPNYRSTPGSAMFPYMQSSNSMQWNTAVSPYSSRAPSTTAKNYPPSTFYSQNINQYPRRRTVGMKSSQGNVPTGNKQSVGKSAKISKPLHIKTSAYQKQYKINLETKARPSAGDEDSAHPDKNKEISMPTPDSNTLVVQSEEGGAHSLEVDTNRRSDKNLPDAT
Outline: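 Yeast transcription factors, full-length or as DNA-binding domains, were expressed with a GST tag using PURExpress in vitro transcription/translation. At about 100-200 nM they were applied to universal all-10-mer Agilent arrays, double-stranded by primer extension on fresh or once-stripped slides. Fluorescent anti-GST detected bound protein, and masliner normalised the scans. E-scores for ungapped eight-base words, pooled with reverse complements, came from the Universal PBM Analysis Suite.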

Sequence	PBM E-score
AAACGTTA	0.0762
ACTCTGAT	0.146
CACACCAA	0.115
ACTTACCT	-0.0503
CAAACGGA	0.0164
CAGACCCG	0.0234
ATTTTGTC	0.114
CTGTAGTA	0.186
ATCACTAC	-0.117
CTACGCTC	-0.00605
AAGAATGA	0.209
TCACCAAA	0.177
AAGTTGAC	0.0703
AAATAAAA	0.291
GGTCACAA	-0.022
ATGAGAGC	-0.126
AGGCGGGC	0.0738
GGCCCCAA	-0.177
CGTGGTAA	-0.0665
GCTTGACA	0.0364
AAACACAG	0.118
AGGTTTAG	0.0936
CGTTTCTC	0.0338
CCGTTTCA	0.46
CGGCCCCG	0.0097

Sequence	PBM E-score
ACCCCTCC	0.229
ACCTGCCA	-0.121
GGTCCAGA	-0.0878
GTGTTCGA	0.0597
AGCAGTGA	-0.0211
TGATAAAA	0.266
CAGCTCAC	-0.301
CCGTTGCC	-0.253
AACGTCCG	-0.102
AGAACATC	-0.0976
AAATTAGA	0.283
ATGATAAT	0.13
GGGGAAAA	0.112
CATTTAAA	0.277
ACACCATG	-0.108
TCTTAAAA	0.156
GGCGGGAA	0.00719
GTTTAAAC	0.214
AAACGTGA	0.312
CCAATCCA	-0.0476
AAAAACAA	0.251
AAACCTTC	-0.0506
CTAAAAAG	0.218
CCATGGCG	-0.0357
AATGAAAC	0.44

Sequence	PBM E-score
GCGGAAAA	0.253
CGCGCGTC	0.0795
TGTACTAA	0.053
CTTGGCTA	0.0252
ATGTTACC	0.175
AAAACGCT	0.0239
ATTTCAGA	0.00371
CACCTTCC	0.0254
GGTTTGAA	0.297
GTCGCTGA	0.0069
CCCACCCG	0.358
CTTCACCC	0.0896
GACTATCA	-0.0567
ACTGTGAT	-0.0243
GCACGCCA	-0.201
AATTAAAA	0.308
AAACAGTG	0.309
ATTTAACA	0.181
ATAACCAA	0.294
CGCCCCCA	-0.079
AGCCAGAC	-0.132
CATTAAAG	0.034
CTCACAGA	0.00059
GTTTTGAA	0.189
CCTTTTAC	0.178

Sequence	PBM E-score
ACGATTGA	0.158
CATACCAA	-0.0054
GATACAAA	0.134
ACGACAGT	-0.147
GACTAGGA	-0.047
GCGTAGCA	0.0572
GACTCTGC	-0.0845
GCCACCCC	-0.0121
GGGGCTAC	-0.0752
GATTAAAA	0.234
AAACAAAT	0.28
GAAAACGA	-0.0839
TAAATTGA	0.288
ATCATAAA	0.0612
CTTCTAAC	-0.0172
GTGGGCGA	-0.0639
AAGTGCAA	-0.0141
GGACAGAA	0.136
ACTCAAAA	0.165
CCGTTTTC	0.133
CCAATCCC	0.104
CGTAAAAA	0.126
TGATTTAA	0.266
AATGTTTA	0.174
CTCAAGCA	-0.0187

Sequence	PBM E-score
ATTTTACC	0.277
AGAAACAT	0.32
AAACATTA	0.207
CACAAGGG	-0.194
ATGTAACA	0.288
TCATGAAA	0.27
AATGATAA	0.263
GATTTCCC	-0.0998
CTCACCAA	0.284
CTAGGGCA	-0.159
CGTCCTAC	-0.0953
CGCGGCGA	0.126
CTGATACC	0.0308
CAACATAA	0.189
ATTATTTA	0.281
GTTTATTA	0.304
ATTTCAAG	0.0717
CGGGGAAA	0.272
ACTGAAAC	0.477
GCCTGAAC	-0.209
ACAGTGCA	-0.00511
ACGGCAAG	0.0378
ATATAAAC	0.161
ATACTAGG	0.119
AATGATAG	0.194

Sequence	PBM E-score
ATTTGCGG	0.148
CAGGTCCC	-0.104
ACGTTTAA	0.0563
GTATGATA	0.0429
GTGAAATA	0.169
ACAAATCA	0.0844
CGGATAAA	0.149
AGAACTGG	-0.0181
AAATTGTT	0.186
TCAGGTCA	-0.015
AATTGCAT	0.0393
CAAACAAA	0.149
ATGTAATA	0.217
CCAAATTA	0.221
AGCTGCGC	-0.177
ATTCCACG	-0.0633
ACATCTGA	-0.24
AAGCCCCA	-0.237
AGCTGTTG	-0.0338
GCAACAAC	-0.0707
CTTGAAAC	0.479
GGCAGCCC	-0.142
AAATCTGA	0.266
GGTGTGAA	0.19
CATATATA	0.283

Sequence	PBM E-score
ACAAGAAT	0.137
AAATGCAC	-0.00999
AAGTAGTG	-0.075
CGGTAACG	-0.141
ATTAAAGC	0.0638
GTACCAAA	0.0457
CAAAATAA	0.33
CCCGCACA	0.023
GCATCAGC	0.034
ACCTAACG	-0.137
CATGATCA	0.0535
ATAACATC	0.0956
TTAAAAAA	0.294
GAGATGAA	0.156
AAACGTTG	0.111
GTTAAAGA	0.0582
CTGGGCAA	-0.0128
AGACCACG	-0.255
ACAGCGAG	-0.00798
TAACGAAA	0.298
GAGTAAGC	-0.0348
AACCCCCG	-0.133
GATTTCAC	0.111
ACTCTGCT	-0.0783
GCCTAAAA	-0.0428

Sequence	PBM E-score
CGTAGAAA	-0.0538
ACCCGTCC	-0.0354
AAAAGTTG	0.127
TTGCAAAA	0.242
TGAAAGAA	0.131
AAGAAAAG	0.302
ATTAATAG	0.283
ACTGAGCC	-0.00502
AAGCAGTG	0.0293
GCACTCCA	-0.161
ATCTGAAC	-0.0162
ATGATACA	0.294
GTGTTCCA	0.141
GGTATACA	-0.0232
GAAACGTA	0.325
AAAAACAT	0.241
CATGGTTC	0.19
ATCCTCAA	0.00575
ACTAGAAT	0.277
AAGTAAAT	0.261
AATATATA	0.22
TAATATAA	0.287
ATACAAAA	0.209
CGTTTTAA	0.319
GGATGCGA	-0.201

Sequence	PBM E-score
ACCCAGGT	-0.218
CGCTTGCC	-0.062
ACCCAGAT	0.0125
CCCATAGA	-0.143
AGATTAGA	0.00999
GAGAGAGA	-0.0897
AATACGCA	0.0688
ATCAAAAG	0.0655
CGATACAA	0.0267
ACGGTTTC	0.2
CCAACGCG	-0.107
CTTGAGTC	-0.136
AAATAATT	0.294
GACAGAAA	0.168
AACATAAG	0.289
ATCGTTTC	0.35
AAAAATTC	0.224
ACAATATA	0.271
AGCCTGTC	-0.181
TCTTTCAA	0.0772
AACGAAAG	0.0635
ATGATACC	0.0159
CGCGCGCA	0.208
AACTATCA	0.262
AGCGACTA	-0.043

Sequence	PBM E-score
ATTGCTGC	-0.00539
TGCTCACA	-0.148
ATCTCAAG	0.0665
GGGTTTTA	0.217
TGGAAAAA	0.302
AAAACACT	0.215
AAAACCTC	0.207
AGGCCTAG	-0.218
CCTCCCCG	0.283
ACAATTAC	0.087
ACCAACCT	0.0089
ACCAAAAA	0.27
GTTTCGGA	0.334
AAATGAAG	0.257
ATTCCCTG	0.0875
GGAAAAAA	0.309
TAGTGAAA	0.324
TCCAAAGA	0.0392
CTTTCAGA	0.211
AGGGCGGG	0.296
GTTGCGAA	0.093
CGCCGCAG	0.0202
CTCCCAGA	-0.165
GTTTGATA	0.301
CACTTTGA	-0.032

Sequence	PBM E-score
CACCATCG	-0.197
GAAATATA	0.284
ATCATTAG	0.0954
CCAAACAA	0.125
TCGGCCGA	0.0948
CAAAAATG	0.182
CTGTAATA	0.119
AAAAATTG	0.263
CAGGGTTC	-0.0459
ATTTGATA	0.258
ATCTCAGC	-0.112
ATTGAAAG	0.0623
GCTTATCC	0.0792
AATCGACA	0.248
TAGAAAAA	0.0605
TCATCAAA	0.236
CGCAAACA	0.053
CAAACGTC	0.0704
GTTTCATA	0.481
TCGATACA	0.19
GGGGCTAA	-0.0575
CCGTTTGA	0.056
TGCTTTAA	0.199
ATATACAT	0.00017
ATCGAAAC	0.324

Sequence	PBM E-score
AGTAGGAG	-0.119
CCAAAAAA	0.251
CCTGTTTC	0.32
AAGGGAGT	-0.232
TGATGCAA	0.137
CACCAAAA	0.216
CATGGAAA	0.098
ACCACCCG	-0.106
ATGTTTTG	0.335
GTGGAGGA	-0.0464
AGCTGGGA	-0.0199
CAGTTTTC	0.105
GCTAACAA	-0.046
GGCTTAGA	-0.0335
ATAAACCG	0.0871
GGAAACAA	0.13
AACGCCCT	-0.0731
CACTGTTA	-0.0596
CAACTGTA	-0.0454
TGTGAAAA	0.216
CTAACAAA	0.0819
CAAAAATC	0.123
ATCAAACA	0.27
CGCCTAGA	-0.0727
AAGCAGAA	0.109

Sequence	PBM E-score
GTCTGAAC	0.114
ACGGCATG	-0.107
CGGAAGAA	0.0583
AAGTATGC	-0.197
ACCTGTCG	0.00512
AGGTGAAA	0.235
AGCGGCTC	-0.0004
CTGTTTTC	0.0946
AATTTAAA	0.269
GAGATCTC	-0.14
GTAGCCAC	-0.27
AGAAAAAC	0.146
CGTTTCGC	0.296
ATTTTCCC	0.173
GCGTGACA	0.126
GCATGCCC	0.105
AAATGATT	0.197
CAATCCGC	0.0698
AGCGCGGC	0.0144
CGTAGCAA	0.00941
ACTTAAAA	0.183
CCTGTCGA	-0.122
AATTAATT	0.254
GGATAAGA	0.0906
CTGTGGTA	-0.0102

Sequence	PBM E-score
CTCTCCTC	-0.168
CGCTGGCA	0.00792
CAACTTGA	0.0746
ATAAAGTC	0.167
CTTCACAA	-0.0638
ATGAGACA	0.338
ACGTTTTA	0.295
CCCCCCCG	-0.257
TGTGTGAA	0.284
CAATATGA	0.0995
CACTTCAG	-0.198
AAATATAA	0.224
ATAGTCAT	-0.141
AAAACGGA	0.273
ATATTATA	0.18
GTTTGACA	0.0294
GTAAAAAA	0.217
GCATTCGC	-0.276
AGTATATC	-0.0122
